# Some of the results follow. Records with an inconclusive call do not appear. Calls of active or inactive are those of the source. Calls come from the whole dose curve; as a rule, active = well fitted cell-killing curve with a large enough effect; inconclusive = small, poorly fitted or top-dose-only effect; inactive = no such curve, though single readings can be large or run the other way.
# Test: H358 Cell Viability Secondary Assay for qHTS Assay for Epigenetic Modulators: Round 2
# Settings: H358 NSCLC viability, ATP luminescence, 72 h
# Text: NIH Molecular Libraries Screening Centers Network [MLSCN] NIH Chemical Genomics Center [NCGC] MLSCN Grant: 1 X01 MH079860-01 Assay Provider: Elisabeth D. Martinez, University of Texas SW Medical Center NCGC Assay Overview: This secondary assay characterizes selected actives identified in the qHTS of the Locus Derepression (LDR) assay (PubChem AID 1865). The LDR assay detects the derepression of a GFP reporter that is stably integrated in a region of the genome of murine c127i mammary cells that is presumably silenced. Compounds that cause derepression of the locus to express GFP are identified by enumerating GFP positive cells using a laser-scanning microplate cytometer. Selected LDR actives were assayed for killing of H358 non-small cell lung carcinoma (NSCLC) cells. […] Cell viability was measured using a luminescence-based detection reagent that measures cellular ATP levels.
# NCGC Assay Protocol Summary H358 cells were seeded at 125 cells/5 uL/well in white, solid bottom, 1536 well plates (Greiner). […] Plates were incubated 72 hours at 37deg C and 5% CO2, then 3.5 uL/well CellTiter-Glo(R) (Promega) detection reagent was added, plates were incubated at ambient temperature for 10 minutes and luminescence was measured by a ViewLux (Perkin Elmer) reader. […] A quantitative high-throughput screen identifies potential epigenetic modulators of gene expression. […]
row,SMILES,Potency
1,O=C1NC(=O)N(CCc2ccc(F)cc2)C(=O)/C1=C/C=C/c1ccccc1,8.88 µM (active)
